Results filed as inconclusive are left out. Active and inactive are the calls of the source. The calls were made as follows: active = hit-call score of the fitted dose curve at least 0.9, where 1 is the maximum; inconclusive = response in the unintended direction; inactive = score below 0.9.

The target in assay [1] is human Adrenergic, Beta 1 Receptor (Adrb1), ADRB1 (gene 153) (UniProt P08588). As to the kind of experiment: NVS_GPCR_hAdrb1: NovaScreen (NVS) G Protein-Coupled Receptor Assay for human Adrenergic, Beta 1 Receptor (Adrb1) (AID 2283258). Summed up: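 Membranes/protein extracted from human neuroepithelioma cells, radioligand competition binding read by filtration and scintillation 2 h post-dose. Single 25 uM duplicate screen, then concentration-response follow-up; DMSO as negative control.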

In assay [2] the target is Beta-2 adrenergic receptor (Homo sapiens) (UniProt P07550). As to the kind of experiment: NVS_GPCR_hAdrb2: NovaScreen (NVS) G Protein-Coupled Receptor Assay for human Adrenergic, Beta 2 Receptor (Adrb2) (AID 2283261). In short, it runs like this: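 Compounds screened in duplicate at 25 uM, then actives in concentration series. Human beta-2 receptor from CHO material, cell-free; radioligand displacement after 1 h measured by filtration and scintillation against DMSO baseline.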

Assay [3] deals with human Adrenergic, Beta 3 Receptor (Adrb3), ADRB3 (gene 155) (UniProt P13945). As to the kind of experiment: NVS_GPCR_hAdrb3: NovaScreen (NVS) G Protein-Coupled Receptor Assay for human Adrenergic, Beta 3 Receptor (Adrb3) (AID 2283262). In short, it runs like this:
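A cell-free filter binding assay read by scintillation counting, with displacement of a specific radioligand measured after 1 hour. The receptor source was SK-N-MC extracts (cells pretreated with isoproterenol and 8-bromo-cAMP). Compounds were first tested at 25 uM in duplicate and then in concentration series.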

For assay [4], the target named is human Neurokinin, NK2 Receptor, TACR2 (gene 6865) (UniProt P21452). As to the kind of experiment: NVS_GPCR_hNK2: NovaScreen (NVS) G Protein-Coupled Receptor Assay for human Neurokinin, NK2 Receptor (AID 2283278).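 Also: actives reduce bound radioligand signal relative to DMSO baseline.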 Summed up: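 Cell-free radioligand binding using receptor protein extracted from CHO cells; readings taken 4 hours after chemical dosing by filter-based scintillation counting. Primary screen ran single concentration (25 uM) in duplicate; actives followed up in concentration series, loss-of-signal versus DMSO baseline.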

In assay [5] the target is human Dopamine Receptor D4.4 (DRD4.4), DRD4 (gene 1815) (UniProt P21917). As to the kind of experiment: NVS_GPCR_hDRD4.4: NovaScreen (NVS) G Protein-Coupled Receptor Assay for human Dopamine Receptor D4.4 (DRD4.4) (AID 2283264). In short, it runs like this: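 Filter-binding assay with a tritiated or iodinated ligand, cell-free receptor prepared from CHO, 1 hour. Loss of bound radioactivity versus DMSO; single 25 uM duplicate screen, then concentration-response for actives.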

In assay [6] the target is Muscarinic acetylcholine receptor M2 (Homo sapiens) (UniProt P08172). As to the kind of experiment: NVS_GPCR_hM2: NovaScreen (NVS) G Protein-Coupled Receptor Assay for human Muscarinic, M2 Receptor (AID 2283273). Summed up: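 Filter-based radiodetection read bound radioligand 1 h after dosing CHO-derived membrane protein. Single-concentration duplicates (25 uM) first, then concentration-response for actives; signal loss versus DMSO scored.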

The target in assay [7] is human Muscarinic, M4 Receptor, CHRM4 (gene 1132) (UniProt P08173). Kind of assay: NVS_GPCR_hM4: NovaScreen (NVS) G Protein-Coupled Receptor Assay for human Muscarinic, M4 Receptor (AID 2283274). Summed up:
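Filter-based scintillation counting of radioligand bound to CHO-expressed human M4 preparations after 1 h; loss of signal fitted versus DMSO. Initial duplicate testing at 25 uM, concentration-response follow-up for actives.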

Assay [8] concerns the target human Dopamine Receptor D2 (DRD2), DRD2 (gene 1813) (UniProt P14416). Kind of assay: NVS_GPCR_hDRD2s: NovaScreen (NVS) G Protein-Coupled Receptor Assay for human Dopamine Receptor D2 (DRD2) (AID 2283266). Summed up:
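Test compound (25 uM, duplicate in the primary screen; concentration series at follow-up) competed with radioligand for human DRD2 in CHO-derived membrane protein. Filter-based scintillation counting was done 1.5 hours after dosing, with loss of signal analysed against DMSO.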

Assay [9] deals with Muscarinic acetylcholine receptor M1 (Homo sapiens) (UniProt P11229). Kind of assay: NVS_GPCR_hM1: NovaScreen (NVS) G Protein-Coupled Receptor Assay for human Muscarinic, M1 Receptor (AID 2283270). In short, it runs like this: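 Actives from a duplicate 25 uM single-point screen were retested in concentration series. Binding measured as displacement of a radioligand from CHO-derived receptor preparation, 1 h incubation, filtration and scintillation counting, analysed as signal loss against DMSO.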

Assay [10] addresses Muscarinic acetylcholine receptor M3 (Homo sapiens) (UniProt P20309). Kind of assay: NVS_GPCR_hM3: NovaScreen (NVS) G Protein-Coupled Receptor Assay for human Muscarinic, M3 Receptor (AID 2283272). In short, it runs like this: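 Radioligand displacement binding on human M3 receptor in CHO-derived membranes, 1 h incubation, filter-based scintillation counting. Primary screen in duplicate at 25 uM; actives followed up in concentration series; loss of signal versus DMSO.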

The target of assay [11] is Muscarinic acetylcholine receptor M5 (Homo sapiens) (UniProt P08912). As to the kind of experiment: NVS_GPCR_hM5: NovaScreen (NVS) G Protein-Coupled Receptor Assay for human Muscarinic, M5 Receptor (AID 2283275). Summed up:
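Chemicals passing a primary duplicate screen at 25 uM were run as singleton concentration series, maximum 50 uM. Displacement of a specific radioligand from CHO-extracted receptor was read by filter scintillation after 1 h, relative to DMSO.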

Assay [12] addresses human Adrenergic, Alpha 2c Receptor (Adra2C), ADRA2C (gene 152) (UniProt P18825). As to the kind of experiment: NVS_GPCR_hAdra2C: NovaScreen (NVS) G Protein-Coupled Receptor Assay for human Adrenergic, Alpha 2c Receptor (Adra2C) (AID 2283259). In short, it runs like this: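 Screened first in duplicate at 25 uM, with actives then run as concentration series. Membranes from Sf9 cells were exposed for 1 h, and displacement of radioligand was counted after filtration, using DMSO as baseline.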

Assay [13] concerns the target human Histamine 1 Receptor (H1), HRH1 (gene 3269) (UniProt P35367). As to the kind of experiment: NVS_GPCR_hH1: NovaScreen (NVS) G Protein-Coupled Receptor Assay for human Histamine 1 Receptor (H1) (AID 2283268). Summed up: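 Filter-based scintillation detection of radioligand binding to human H1, 1 h incubation; chemicals screened in duplicate at 25 uM, then concentration-response; signal loss relative to DMSO taken as activity.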

Assay [14] deals with D(1A) dopamine receptor (Homo sapiens) (UniProt P21728). Kind of assay: NVS_GPCR_hDRD1: NovaScreen (NVS) G Protein-Coupled Receptor Assay for human Dopamine Receptor D1 (DRD1) (AID 2283269). In short, it runs like this: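 Cell-free competition with radioligand, filter-trapped and scintillation-counted 1 h post-dose, using HEK293-derived human D1 preparation. Duplicate single-point testing at 25 uM first, then concentration series for actives; DMSO served as baseline, loss-of-signal scored.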

The target of assay [15] is human Neuropeptide Receptor Y1 (NPY1), NPY1R (gene 4886) (UniProt P25929). As to the kind of experiment: NVS_GPCR_hNPY1: NovaScreen (NVS) G Protein-Coupled Receptor Assay for human Neuropeptide Receptor Y1 (NPY1) (AID 2283276). Summed up:
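Displacement of specific radioligand from NPY1 receptor of SK-N-MC origin, read by filtration and scintillation after 1 h. Compounds first tested at 25 uM in duplicate, then actives in concentration series; signal loss relative to DMSO.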

The target of assay [16] is human Endothelin Receptor Type A (ETA), EDNRA (gene 1909) (UniProt P25101). Kind of assay: NVS_GPCR_hETA: NovaScreen (NVS) G Protein-Coupled Receptor Assay for human Endothelin Receptor Type A (ETA) (AID 2283265). Summed up:
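Binding of radioligand to membrane protein extracted from SH-SY5Y cells was read by filtration and scintillation after 3 h. Compounds were screened at 25 uM in duplicate, with hits followed up in singleton concentration series to 50 uM.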

In assay [17] the target is human Endothelin Receptor Type B (ETB), EDNRB (gene 1910) (UniProt P24530). As to the kind of experiment: NVS_GPCR_hETB: NovaScreen (NVS) G Protein-Coupled Receptor Assay for human Endothelin Receptor Type B (ETB) (AID 2283267). Summed up: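 Filter-based scintillation readout of radioligand displacement, 4 h, using membranes from human astrocytoma cells. Actives from a 25 uM duplicate screen were retested in concentration-response (top 50 uM) relative to DMSO baseline.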

The target of assay [18] is Neuropeptide Y receptor type 2 (Homo sapiens) (UniProt P49146). Kind of assay: NVS_GPCR_hNPY2: NovaScreen (NVS) G Protein-Coupled Receptor Assay for human Neuropeptide Receptor Y2 (NPY2) (AID 2283277). In short, it runs like this:
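Chemicals were first tested in duplicate at 25 uM, then actives in singleton concentration series to 50 uM. Tracer binding to SK-N-MC-derived protein measured cell-free after 1 h via filter scintillation; signal loss relative to DMSO.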

Chain of Beta-2 adrenergic receptor (Homo sapiens) (P07550 whole entry, looked up): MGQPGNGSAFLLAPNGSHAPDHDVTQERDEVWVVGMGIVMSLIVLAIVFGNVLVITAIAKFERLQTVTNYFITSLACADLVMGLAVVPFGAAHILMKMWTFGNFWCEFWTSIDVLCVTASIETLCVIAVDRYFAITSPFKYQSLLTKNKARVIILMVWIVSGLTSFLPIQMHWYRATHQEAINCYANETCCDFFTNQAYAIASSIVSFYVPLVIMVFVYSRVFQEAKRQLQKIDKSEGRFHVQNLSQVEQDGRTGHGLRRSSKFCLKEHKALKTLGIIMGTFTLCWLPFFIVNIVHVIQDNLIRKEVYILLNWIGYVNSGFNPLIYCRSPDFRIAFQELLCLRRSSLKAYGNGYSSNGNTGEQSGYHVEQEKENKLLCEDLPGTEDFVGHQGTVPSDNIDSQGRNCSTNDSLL
Chain of human Dopamine Receptor D4.4 (DRD4.4), DRD4 (gene 1815) (P21917 whole entry, looked up): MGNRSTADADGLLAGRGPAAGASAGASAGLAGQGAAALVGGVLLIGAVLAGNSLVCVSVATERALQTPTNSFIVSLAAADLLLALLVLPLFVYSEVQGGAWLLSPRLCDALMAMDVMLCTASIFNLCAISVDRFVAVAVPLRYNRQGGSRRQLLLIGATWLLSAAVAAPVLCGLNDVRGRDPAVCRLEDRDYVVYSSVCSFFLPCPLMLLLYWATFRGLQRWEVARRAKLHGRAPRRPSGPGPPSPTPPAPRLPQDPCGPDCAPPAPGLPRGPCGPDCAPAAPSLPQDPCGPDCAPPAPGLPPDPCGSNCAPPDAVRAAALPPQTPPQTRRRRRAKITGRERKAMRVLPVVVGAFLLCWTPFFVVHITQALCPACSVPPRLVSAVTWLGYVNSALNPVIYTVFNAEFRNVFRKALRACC
Chain of human Adrenergic, Alpha 2c Receptor (Adra2C), ADRA2C (gene 152) (P18825 whole entry, looked up): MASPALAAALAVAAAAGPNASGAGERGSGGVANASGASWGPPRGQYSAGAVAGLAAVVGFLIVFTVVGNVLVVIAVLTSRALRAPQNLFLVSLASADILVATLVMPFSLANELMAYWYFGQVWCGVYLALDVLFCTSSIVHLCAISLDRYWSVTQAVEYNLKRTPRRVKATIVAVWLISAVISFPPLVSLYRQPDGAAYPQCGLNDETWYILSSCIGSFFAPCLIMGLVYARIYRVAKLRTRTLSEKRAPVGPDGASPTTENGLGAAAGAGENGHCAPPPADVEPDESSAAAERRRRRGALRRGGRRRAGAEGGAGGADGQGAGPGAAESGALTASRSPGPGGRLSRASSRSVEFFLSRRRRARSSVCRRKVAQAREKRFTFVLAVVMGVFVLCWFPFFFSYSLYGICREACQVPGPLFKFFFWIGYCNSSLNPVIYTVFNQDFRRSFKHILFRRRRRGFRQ
Chain of human Muscarinic, M4 Receptor, CHRM4 (gene 1132) (P08173 whole entry, looked up): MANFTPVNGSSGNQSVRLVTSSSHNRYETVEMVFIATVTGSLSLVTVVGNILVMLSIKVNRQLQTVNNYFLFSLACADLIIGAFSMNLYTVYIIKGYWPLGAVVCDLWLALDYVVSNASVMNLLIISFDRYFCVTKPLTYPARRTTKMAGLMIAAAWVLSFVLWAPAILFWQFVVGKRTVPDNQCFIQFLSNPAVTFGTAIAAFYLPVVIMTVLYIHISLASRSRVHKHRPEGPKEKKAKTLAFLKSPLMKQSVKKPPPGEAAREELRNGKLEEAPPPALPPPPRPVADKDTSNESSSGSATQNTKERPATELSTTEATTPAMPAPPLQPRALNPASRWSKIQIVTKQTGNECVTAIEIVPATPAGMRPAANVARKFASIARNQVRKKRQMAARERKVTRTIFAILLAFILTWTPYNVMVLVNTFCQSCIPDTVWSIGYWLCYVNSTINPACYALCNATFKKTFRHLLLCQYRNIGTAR
Chain of Muscarinic acetylcholine receptor M5 (Homo sapiens) (P08912 whole entry, looked up): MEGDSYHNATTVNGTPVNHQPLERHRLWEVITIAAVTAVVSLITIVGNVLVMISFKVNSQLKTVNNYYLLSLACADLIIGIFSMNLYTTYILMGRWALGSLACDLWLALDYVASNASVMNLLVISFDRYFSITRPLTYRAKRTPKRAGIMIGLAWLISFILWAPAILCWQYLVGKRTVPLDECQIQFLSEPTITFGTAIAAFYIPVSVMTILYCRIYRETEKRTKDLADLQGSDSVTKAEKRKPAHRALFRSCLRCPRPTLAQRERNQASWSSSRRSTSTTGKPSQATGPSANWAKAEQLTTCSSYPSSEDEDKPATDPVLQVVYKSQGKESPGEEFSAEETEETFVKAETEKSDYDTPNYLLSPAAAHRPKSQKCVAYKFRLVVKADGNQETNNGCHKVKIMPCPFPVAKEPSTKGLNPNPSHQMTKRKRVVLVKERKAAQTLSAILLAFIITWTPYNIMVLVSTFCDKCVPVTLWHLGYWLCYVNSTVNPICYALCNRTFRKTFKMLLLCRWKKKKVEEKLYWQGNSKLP
Chain of D(1A) dopamine receptor (Homo sapiens) (P21728 whole entry, looked up): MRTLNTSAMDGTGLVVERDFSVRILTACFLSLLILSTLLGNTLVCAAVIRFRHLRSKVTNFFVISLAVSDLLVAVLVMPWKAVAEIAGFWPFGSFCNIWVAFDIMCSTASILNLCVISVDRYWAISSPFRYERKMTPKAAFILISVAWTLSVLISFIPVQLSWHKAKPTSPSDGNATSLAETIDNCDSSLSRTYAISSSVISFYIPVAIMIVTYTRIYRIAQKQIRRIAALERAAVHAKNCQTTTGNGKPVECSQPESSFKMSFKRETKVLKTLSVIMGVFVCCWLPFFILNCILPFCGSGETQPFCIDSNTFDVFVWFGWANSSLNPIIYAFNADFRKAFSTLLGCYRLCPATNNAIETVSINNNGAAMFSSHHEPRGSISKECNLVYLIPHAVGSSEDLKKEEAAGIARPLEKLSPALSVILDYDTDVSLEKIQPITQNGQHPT
Chain of Muscarinic acetylcholine receptor M2 (Homo sapiens) (P08172 whole entry, looked up): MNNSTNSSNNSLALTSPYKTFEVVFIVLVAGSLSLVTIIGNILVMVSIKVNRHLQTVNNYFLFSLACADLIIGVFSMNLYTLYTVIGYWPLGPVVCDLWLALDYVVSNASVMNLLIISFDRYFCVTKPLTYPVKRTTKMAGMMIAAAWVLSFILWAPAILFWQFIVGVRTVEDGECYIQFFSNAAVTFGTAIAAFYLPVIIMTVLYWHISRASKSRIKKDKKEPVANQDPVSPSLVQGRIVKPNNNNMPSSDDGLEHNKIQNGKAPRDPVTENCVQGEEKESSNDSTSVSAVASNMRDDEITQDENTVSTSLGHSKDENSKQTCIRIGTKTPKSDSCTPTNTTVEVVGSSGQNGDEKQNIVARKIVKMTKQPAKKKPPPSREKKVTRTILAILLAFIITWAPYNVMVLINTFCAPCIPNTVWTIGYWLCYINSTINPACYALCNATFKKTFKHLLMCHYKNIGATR
Chain of human Adrenergic, Beta 1 Receptor (Adrb1), ADRB1 (gene 153) (P08588 whole entry, looked up): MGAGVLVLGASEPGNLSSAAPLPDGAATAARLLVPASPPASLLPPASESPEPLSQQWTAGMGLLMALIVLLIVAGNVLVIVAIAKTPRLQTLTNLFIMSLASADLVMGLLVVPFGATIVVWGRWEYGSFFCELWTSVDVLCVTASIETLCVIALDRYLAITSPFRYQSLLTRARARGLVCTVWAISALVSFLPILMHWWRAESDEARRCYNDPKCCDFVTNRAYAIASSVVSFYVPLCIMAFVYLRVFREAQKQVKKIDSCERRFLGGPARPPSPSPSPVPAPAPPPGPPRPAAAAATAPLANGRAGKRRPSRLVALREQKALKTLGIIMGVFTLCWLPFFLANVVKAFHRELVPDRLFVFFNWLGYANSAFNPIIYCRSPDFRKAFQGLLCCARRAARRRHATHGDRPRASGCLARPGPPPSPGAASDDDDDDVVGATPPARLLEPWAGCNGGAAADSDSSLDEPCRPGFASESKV
Chain of human Dopamine Receptor D2 (DRD2), DRD2 (gene 1813) (P14416 whole entry, looked up): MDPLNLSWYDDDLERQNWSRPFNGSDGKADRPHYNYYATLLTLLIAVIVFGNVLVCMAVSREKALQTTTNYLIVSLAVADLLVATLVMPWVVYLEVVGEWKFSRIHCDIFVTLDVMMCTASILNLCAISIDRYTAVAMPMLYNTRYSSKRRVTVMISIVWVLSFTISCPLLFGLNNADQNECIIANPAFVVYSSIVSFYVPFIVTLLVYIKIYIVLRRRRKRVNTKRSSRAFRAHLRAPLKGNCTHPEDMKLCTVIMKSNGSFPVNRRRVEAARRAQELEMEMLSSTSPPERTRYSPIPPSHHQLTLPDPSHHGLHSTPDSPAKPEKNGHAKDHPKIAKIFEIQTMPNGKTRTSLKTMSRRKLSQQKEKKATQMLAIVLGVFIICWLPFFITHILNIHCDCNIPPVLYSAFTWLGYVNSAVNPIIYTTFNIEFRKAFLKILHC
Chain of human Neurokinin, NK2 Receptor, TACR2 (gene 6865) (P21452 whole entry, looked up): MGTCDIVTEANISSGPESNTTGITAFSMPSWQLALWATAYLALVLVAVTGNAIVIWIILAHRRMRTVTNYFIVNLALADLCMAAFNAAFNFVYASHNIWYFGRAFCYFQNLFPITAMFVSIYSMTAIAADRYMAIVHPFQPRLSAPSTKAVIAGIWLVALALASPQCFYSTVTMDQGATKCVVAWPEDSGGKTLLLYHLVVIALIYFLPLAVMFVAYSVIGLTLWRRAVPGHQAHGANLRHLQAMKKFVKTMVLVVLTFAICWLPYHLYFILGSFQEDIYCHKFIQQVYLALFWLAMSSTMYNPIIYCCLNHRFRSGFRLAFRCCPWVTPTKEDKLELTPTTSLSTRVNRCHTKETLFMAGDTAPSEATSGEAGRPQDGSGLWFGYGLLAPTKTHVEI
Chain of human Adrenergic, Beta 3 Receptor (Adrb3), ADRB3 (gene 155) (P13945 whole entry, looked up): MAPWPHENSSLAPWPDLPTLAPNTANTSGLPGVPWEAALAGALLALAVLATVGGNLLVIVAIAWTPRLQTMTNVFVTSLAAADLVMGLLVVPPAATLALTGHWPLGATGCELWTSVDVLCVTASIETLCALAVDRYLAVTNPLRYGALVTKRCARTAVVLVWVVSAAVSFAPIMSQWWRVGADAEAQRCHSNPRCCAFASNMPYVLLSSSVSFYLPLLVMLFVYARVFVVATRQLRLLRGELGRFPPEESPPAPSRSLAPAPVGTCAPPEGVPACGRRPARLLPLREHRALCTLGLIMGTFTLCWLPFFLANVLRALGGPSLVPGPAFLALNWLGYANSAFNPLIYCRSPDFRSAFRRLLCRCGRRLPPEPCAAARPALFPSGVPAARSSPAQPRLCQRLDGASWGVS

For the compound `O=C(O)Cc1ccccc1Nc1c(Cl)cccc1Cl`, the result in assay [1], in assay [2] and in assay [3] was inactive.
For `CCOc1ccc2c(c1)C(C)=CC(C)(C)N2`, in assay [4], the compound was called inactive.
The same measure, in the same setting: for `Oc1ccc2ccccc2c1N=Nc1ccccc1` the value was “inactive”.
As for `CCc1c(C(=O)NN2CCCCC2)nn(-c2ccc(Cl)cc2Cl)c1-c1ccc(Br)cc1`, the compound was called inactive in assay [5] and in assay [4].
Regarding `C[C@]12C=CC(=O)C=C1CC[C@@H]1[C@@H]2C(=O)C[C@@]2(C)[C@H]1CC[C@]2(O)C(=O)CO`, the AC50 (commonly the concentration at which the activity in the assay is half-maximal) is 15 µM (active) in assay [6] and 25 µM (active) in assay [7].
For the compound `Cc1nc(-c2ccc3c(c2)CCN(CCC2CCC(NC(=O)/C=C/c4ccc(F)cc4)CC2)CC3)no1` (stereo unspecified), the result in assay [8], in assay [10] and in assay [11] was inactive. The AC50 was 0.148 µM (active) in assay [9], 0.0463 µM (active) in assay [6] and 0.123 µM (active) in assay [7].
For `NC(=O)Cn1c(=O)cc(CCN2CCN(c3nccc4sccc34)CC2)c2ccc(F)cc21`, the AC50 in [1] is 1.38 µM (active); in assay [12], 0.666 µM (active); in assay [2] it was 8.69 µM (active); in assay [5], 0.023 µM (active); in assay [8], 0.926 µM (active); in assay [13], 0.199 µM (active). For the same compound, the AC50 is 0.00708 µM (active) in assay [14], 9.95 µM (active) in assay [15] and 33.7 µM (active) in assay [4].
`CNCc1cc(F)ccc1Oc1ccc(Cl)c(Cl)c1`: the AC50 in assay [6] and in [7] was 25 µM (active) in each case.
Turning to `NCC1(Cc2noc(=O)[nH]2)CCCCC1`, the compound was called inactive in assay [16] and in assay [17].
As for `Oc1ccc2c(c1)OC[C@@H](N1CCC(O)(c3ccc(F)cc3)CC1)[C@H]2O`, the call in assay [12], in [2], in assay [3], in [8], in assay [14] and in [9] was inactive. Besides, in assay [6], the compound was called inactive. Also, the concentration at half-maximal activity (AC50) in assay [11] was 16 µM (active).
Consider `CC(=O)Oc1ccccc1C(=O)O`, for which, in assay [15], the AC50 is 4.96 µM (active).
As to `O=C(N[C@@H](Cc1ccccc1)[C@@H](O)C(=O)N1C[C@@H](O)[C@@H](O)C1)c1cc2cc(Cl)ccc2[nH]1`, the compound was classed as inactive in [14] and in [7]. In assay [4], the AC50 was 22.6 µM (active).
`Cc1ccc2ncccc2c1`: in assay [1], the outcome was inactive.
Turning to `Nc1ccc2c(c1)C(=O)c1ccccc1C2=O`, the compound was classed as inactive in [6].
For `COc1ccc(S(=O)(=O)N2C(=O)[C@@](c3ccccc3OC)(N3C[C@H](O)C[C@H]3C(=O)N(C)C)c3cc(Cl)ccc32)c(OC)c1`, the result in assay [14] was inactive. The AC50 in [4] was 9.61 µM (active).
For `CCCCCCCCCCCC(=O)OC`, in assay [18], the half-maximal activity concentration (AC50) is 6.92 µM (active).
As to `CCCCCCOCCO`, the result in assay [18] was inactive.
For the compound `C=CCOC(=O)c1ccccc1C(=O)OCC=C`, the concentration at half-maximal activity (AC50) in [10] is 36.7 µM (active).
With `Cc1cccc(C)c1O`, in [2], the compound was called inactive.
As for `CN1CCN(Cc2cc(-c3ccc4[nH]c(=O)oc4c3)co2)[C@@H](c2ccc(F)cc2)C1`, the concentration at half-maximal activity (AC50) in [1] is 22 µM (active); in [12], 10.5 µM (active); in assay [5], 14.2 µM (active); in assay [14] it was 5.7 µM (active); in assay [7], 26.7 µM (active); in [11], 14.8 µM (active). Moreover, the AC50 in assay [4] was 35.4 µM (active). Also, in [8], the result was inactive.

The record behind these values is PubChem BioAssay (EPA / NIEHS).
